In PubChem BioAssay AID738 (SRMLSC, 2007):
Screen size: about 98,000 compounds; about 4,900 (5%) were called active. No stated cut-off is given here; in the data, active means inhibition above about 30%; inactive means the rest. Shown is part of a subset that was picked to be rich in actives.

assay: growth inhibition of yeast control strain, primary screen, counter-screen for post-Golgi transport modulator project (AID 738); details: efflux-deficient yeast background strain, growth absorbance A615, 16 h; at 10 µM; active compounds read high

SMILES	inhibition
Cc1[nH]n(-c2cccc(Cl)c2)c(=O)c1/C=N/n1c(C)nc2ccccc2c1=O	9.33% (inactive)
O=c1cc(Cn2nnc(-c3ccc(Cl)cc3)n2)nc2sccn12	11.5% (inactive)
CN=C1S/C(=C\c2ccc(Sc3ccc(Cl)cc3)o2)C(=O)N1C	-6.09% (inactive)
CN(C(=O)CC(NC(=O)c1ccccc1)(c1ccccc1)c1ccccc1)c1ccccc1	25.4% (inactive)
CCOC(=O)CSC1=C(C#N)C(c2sccc2C)CC(=O)N1 (centres undefined)	11.5% (inactive)
C=CCNC(=O)c1csc(-c2ccccc2)n1	-0.15% (inactive)
Cn1c(=O)c(C(=O)Nc2ncccn2)c(O)c2ccccc21	44.2% (active)
CCC(C)n1c(-c2cc(OC)c(OC)c(OC)c2)nc2nc3ccccc3nc21 (centres undefined)	38.7% (active)
CCOC(=O)c1c(-c2ccccc2)csc1NC(=S)NC(=O)c1ccccc1	15.1% (inactive)
c1ccc(CSc2nnc(-c3ccco3)c(-c3ccco3)n2)cc1	21.3% (inactive)
CC(C)C(c1nnnn1Cc1ccccc1)N1CCC(C(N)=O)CC1 (centres undefined)	-0.16% (inactive)
C#CCSc1nnc(-c2sc3ccccc3c2Cl)o1	0.45% (inactive)
O=C(COc1ccc(Cl)cc1)Nc1ccccc1CO	36.8% (active)
CCOC(=O)Nc1ccc(S(=O)(=O)N(C)C(C)C)cc1	4.8% (inactive)
O=c1c(-c2ccccc2)coc2c(CN3CCOCC3)c(O)ccc12	10.4% (inactive)
Cc1ccc2c(c1)N(C(=O)CCC(=O)N1CCc3ccccc3C1)CCO2	36.4% (active)
COc1ccccc1NC(=O)COc1ccc(C(=O)OCC(=O)N(C(C)C)C(C)C)cc1OC	13.2% (inactive)
Cc1nc(NC2=NC(C(=O)Nc3ccc(Cl)cc3)CC(=O)N2)nc2ccccc12 (centres undefined)	-4.48% (inactive)
O=C(Nc1ccc(Cl)cc1)c1ccsn1	25.9% (inactive)
O=c1cc(N2CCN(Cc3ccccc3)CC2)c(-c2ccccc2)n[nH]1	23.1% (inactive)
COc1ccccc1CNC(=O)c1ccc(SC)cc1OC	17.5% (inactive)
c1cnc(Nc2nc(-c3ccc4ccccc4c3)cs2)nc1	2.57% (inactive)

SMILES	inhibition
CN1CCN(c2ccc([N+](=O)[O-])c(Sc3nc4ccccc4[nH]3)c2)CC1	7.22% (inactive)
CCC(=O)c1c[nH]c(C(=O)NCC2CCCO2)c1 (centres undefined)	-1.27% (inactive)
CCOc1cc2[nH]c(=S)n(CCN3CCCCC3C)c(=O)c2cc1OCC (centres undefined)	-3.72% (inactive)
O=C(NCc1ccc2c(c1)OCO2)C12CC3CC(CC(C3)C1)C2	9.12% (inactive)
COc1cccc(/C=N\Nc2nncc(-c3ccccc3)n2)c1	7.59% (inactive)
CCOc1ccc(N=C2NC(=O)S/C2=C\c2ccc(O)cc2)cc1	41.5% (active)
CN1CCN(c2nc3c(c(=O)[nH]c(=O)n3C)n2Cc2cccc3ccccc23)CC1	9.64% (inactive)
c1ccc(C2CCC(N3CCC(N4CCCCC4)CC3)CC2)cc1 (centres undefined)	1.52% (inactive)
O=C(COc1ccccc1F)NC1CC1	-0.64% (inactive)
CCOC(=O)N1CCN(C(=O)c2cc3c(ccc4ccccc43)oc2=O)CC1	3.76% (inactive)
CC1(C)CCCC2=C1CC1C(=O)N(c3ccccc3)C(=O)C1C2 (centres undefined)	18.5% (inactive)
CCC(=O)c1ccc(OCC(O)CN2CC(C)OC(C)C2)cc1 (centres undefined)	30.9% (active)
Cc1cc(C)c2cc(CN(Cc3cccs3)Cc3nnnn3CC3CCCO3)c(=O)[nH]c2c1 (centres undefined)	17% (inactive)
COC(=O)c1ccc(C(=O)Nc2cc(Cl)ccc2Cl)cc1NC(=O)c1ccccc1C	1.48% (inactive)
Cc1cccc(C)c1-n1c(C)cc(/C=C2\C(=O)NN(c3ccccc3)C2=O)c1C	20.6% (inactive)
N#C/C(=C1/CCCN1)c1ccccn1	3.25% (inactive)
Cc1ccc(-n2c(C)cc(/C=C(\C#N)C(=O)NCC3CCCO3)c2C)cc1 (centres undefined)	10.8% (inactive)
CC1=C(C)CC(C(=O)NNC(=O)c2ccccc2O)C(C(=O)O)C1 (centres undefined)	-0.3% (inactive)
COC(=O)/C=C/C(=O)NCc1ccco1	4.81% (inactive)
O=C(NNC(=O)c1cccnc1)Nc1ccccc1	8.65% (inactive)
CC(C)(C)Cc1nnc(NC(=O)c2cc(-c3ccccc3)nc3ccccc23)s1	9.13% (inactive)
Cc1csc(=NC(=O)c2ccccc2)n1CCO	7.5% (inactive)

SMILES	inhibition
OC(COc1ccc2c(c1)CCC2)CN1CCN(c2cccc(Cl)c2)CC1 (centres undefined)	82.4% (active)
COc1ccccc1N1CCN(C(=O)c2ccc(S(=O)(=O)N3CCCCC3)cc2)CC1	-0.79% (inactive)
Cn1cc(S(=O)(=O)N2CCC(Cc3ccccc3)CC2)c(=O)n(C)c1=O	2.66% (inactive)
CCOC(=O)c1c(CN2CCOCC2)n(-c2ccccc2)c2ccc(O)cc12	45.2% (active)
C=C(C)Cn1c(N2CCCC2)nc2c1c(=O)[nH]c(=O)n2C	6.94% (inactive)
O=C(NCCCN1CCCCCC1)C1CC(=O)N(C2CCCC2)C1 (centres undefined)	39.6% (active)
COc1c(C)cccc1C(=O)Nc1cc(Cl)ccc1N1CCOCC1	87.2% (active)
O=C(c1cccc2ccccc12)N1CCN(c2ccccc2F)CC1	13.7% (inactive)
CCOC(=O)C1(S(=O)(=O)c2ccccc2)CCN(Cc2ccccc2)CC1	4.95% (inactive)
O=C(NC1CCCCC1)N1CCc2[nH]c3ccccc3c2C1	-9.69% (inactive)
Cc1cccc(CSc2nnc(NC(=O)CSc3nnc(C)s3)s2)c1	22.5% (inactive)
COC(=O)c1[nH]c2ccccc2c1NC(=O)CN1CCCc2ccccc21	43.4% (active)
COc1ccc2c(c1)CCc1c(C(=O)N3CCCC3)noc1-2	-1.03% (inactive)
COc1cc(-c2nn3c(-c4cccc(C)c4)nnc3s2)cc(OC)c1OC	26.7% (inactive)
COc1ccccc1N1CCN(C(=O)c2cc(-c3ccc(Cl)c(Cl)c3)on2)CC1	2.68% (inactive)
COc1ccc(Oc2coc3cc(OC(=O)c4cncc(Br)c4)ccc3c2=O)cc1	-3.94% (inactive)
CCOC(=O)C(C(=O)OCC)C(C#N)c1ccccc1 (centres undefined)	30.5% (active)
O=C(Oc1ccc([N+](=O)[O-])cc1)c1ccc2ccccc2n1	41.8% (active)
COc1ccc(CC(=O)Nc2ccc(-c3nnc(-c4ccc(C)cc4)o3)cc2)cc1	5.16% (inactive)
CCCn1c(SCC(=O)c2ccc3c(c2)OCCO3)nnc1C(C)C	43.7% (active)
